# High-throughput results: PubChem BioAssay, several laboratories
# In the library only some 3.9% were active in any assay of this set; here they are far more common.
# PrPC surface inh = cell surface PrPC inhibition, primary TR-FRET screen; P04156; TR-FRET read-out; inhibition, % at 13.8 µM; 0.43% of 370,000 active; in the data active means inhibition above about 24%; further: 0% = median of the test wells and 100% = reference compound wells
# GDH-TPI inh = counter-screen for M. tuberculosis FBA inhibitors: GDH-TPI coupled enzymes; GDH-TPI coupled enzyme counterscreen, NADH absorbance; AID 588335; 1.2% of 360,000 active; inhibition, % at 4.8 µM; in the data active means inhibition above about 30%;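 further: 0% = DMSO wells and 100% = wells lacking the enzyme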
# Mtb FBA inh = inhibitors of M. tuberculosis fructose-bisphosphate aldolase; P9WQA3; purified M. tuberculosis FBA, fluorescence read-out; inhibition, % at 1 µM; 2.3% of 360,000 active; AID 588726; in the data active means inhibition above about 27%;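 further: 0% = vehicle and 100% = reference inhibitor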
# Target sequence (P9WQA3 whole entry, looked up): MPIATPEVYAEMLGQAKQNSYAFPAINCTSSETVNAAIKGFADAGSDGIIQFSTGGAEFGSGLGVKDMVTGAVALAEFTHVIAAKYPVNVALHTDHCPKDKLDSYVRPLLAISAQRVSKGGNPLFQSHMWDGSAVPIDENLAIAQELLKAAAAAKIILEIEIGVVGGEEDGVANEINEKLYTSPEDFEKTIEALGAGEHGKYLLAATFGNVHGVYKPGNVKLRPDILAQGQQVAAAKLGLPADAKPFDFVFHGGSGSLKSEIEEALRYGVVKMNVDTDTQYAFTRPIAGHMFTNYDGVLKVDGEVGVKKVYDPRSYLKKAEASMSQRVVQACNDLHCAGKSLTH
# 3CLpro inhibitor = SARS-CoV 3CLpro protease inhibition | P0C6X7 | recombinant SARS-CoV 3CLpro, quenched FRET peptide cleavage | inhibition, % at 6 µM | 0.14% of 290,000 active | AID 1706; in the data active means inhibition above about 12%
# Vc quorum ag = inducers of Vibrio cholerae quorum light production without autoinducers; V. cholerae BH1578 lux reporter, luminescence, 6 h; activation, % at 18.7 µM; 0.16% of 350,000 active; in the data active means activation mostly above about 9.7%, no sharp cut-off
# An asterisk follows results filed as active; i = inactive; x = not tested or not shown; + = active, no number.
SMILES,PrPC surface inh,GDH-TPI inh,Mtb FBA inh,3CLpro inhibitor,Vc quorum ag
C/C(Cl)=C\Cn1c(O)c(N=O)c2ccccc21,-13,3,2,5,+
O=C(Nc1ccc(F)cc1)c1ccc2[nH]c(=O)c(=O)[nH]c2c1,0,9,2,0,0
CCc1ccccc1NC(=O)CN1CCN(CC(=O)Nc2ccc3c(c2)OC2(CCCCC2)O3)CC1,-2,7,3,x,i
O=C(Nc1cc2nn(-c3ccccc3)nc2cc1Cl)c1ccco1,0,38*,9,-5,-1
CCn1c(=O)c2cc(C(=O)NCCC(C)C)sc2c2ccccc21,4,6,8,4,i
COc1cc(/C=C2\SC(=O)N(CC(=O)Nc3ccc(C)cc3)C2=O)cc(Cl)c1OCC(=O)O,1,33*,-2,0,0
COC(=O)CSc1nc(C)c(C(C)=O)cc1C#N,2,10,0,-2,i
CCOc1ccc(C(=O)c2cc3ccc(O)cc3oc2=O)cc1,-6,5,-4,2,i
CC1=C(C(=O)OCC2CCCO2)C(c2ccc(Cl)c(Cl)c2)NC(=O)N1 (stereo unspecified),0,-3,2,2,i
C=CCOc1ccc(/C=C\c2nc(O)c([N+](=O)[O-])c(=O)[nH]2)cc1OC,x,15,-1,5,i
c1ccc2nc3ccccc3nc2c1,-2,4,4,6,-1
O=C(c1ccc(Cl)c(Cl)c1)N1CCC(=O)N(C(COCc2cccc(C(F)(F)F)c2)Cc2ccccc2)CC1 (stereo unspecified),2,1,73*,5,i
COCCn1c(N)c(C(=O)NCC2CCCO2)c2nc3ccccc3nc21 (stereo unspecified),-12,17,+,-5,i
COc1ccc(NC(=O)C(=O)c2cn(CC(=O)N3CCOCC3)c3ccccc23)cc1OC,-20,33*,0,-8,-1
COc1ccc(C=CC(=O)c2ccc([N+](=O)[O-])cc2)cc1,-6,3,-1,x,-4
C/C(CC(=O)Nc1ccccc1F)=N\NC(=O)Cc1ccc(Cl)cc1,0,-1,-7,7,-1
COc1cc(/C=C2\SC(N)=NC2=O)ccc1O,-29,39*,-8,-2,i
Cc1cc(C(=O)NNC(=O)c2ccc(Cl)cc2)c2ccccc2n1,3,5,0,x,25*
Cc1c(CC(=O)O)c(=O)oc2cc3occ(-c4ccc(F)cc4)c3cc12,-6,10,4,4,-2
Cc1nc(N2CCOCC2)c2c(C)c(C(=O)Nc3ccccc3Cl)sc2n1,4,31*,-3,1,-1
O=C1N/C(=C/c2ccco2)C(=O)N1Cc1ccccc1F,-14,33*,0,2,-1
COc1ccc(S(=O)(=O)N2CCN(CC(=O)NC(C)c3cccs3)CC2)cc1 (stereo unspecified),-3,9,-1,x,-6
CC(C)CN(c1ccccc1)S(=O)(=O)c1nnc(NC(=O)c2ccco2)s1,3,35*,6,7,-4
CC(=O)Nc1cc(OC(C)=O)c2nonc2c1OC(C)=O,17,6,2,37*,0
CCC(=O)OCc1cc(=O)oc2ccc3ccccc3c12,-14,16,170*,-6,-4
SMILES,PrPC surface inh,GDH-TPI inh,Mtb FBA inh,3CLpro inhibitor,Vc quorum ag
Cn1c(NC(=O)c2ccccc2NC(=O)C(C)(C)C)nc2ccccc21,-6,34*,8,3,0
COCCCNc1oc(-c2ccccc2F)nc1C#N,1,5,+,-5,0
Cc1cc(-c2ccc(Cl)cc2Cl)c(C#N)c(=O)[nH]1,-1,19,15,5,i
O=C(Cc1ccc(NC(=O)C2CCN(C(=O)CCc3ccccc3)CC2)cc1)Nc1ccc(C(=O)N2CCOCC2)cc1,8,-5,-2,x,i
Cc1nc2ccc(S(=O)(=O)Nc3cccc(-c4nc5cccnc5s4)c3)cc2s1,-1,15,19,2,0
Cc1cc2nc(-c3ccccc3O)[nH]c2cc1C,2,15,157*,x,i
Cc1ccc(/C(O)=C2/C(=O)C(=O)N(CCN3CCOCC3)C2c2cccnc2)cc1 (stereo unspecified),-8,33*,-1,-2,0
O=C(COC(=O)c1ccccn1)NC1CCCCC1,17,-10,1,1,10
COc1cc(/C=C2/CC/C(=C/c3ccc(O)c(OC)c3)C2=O)ccc1O,-18,39*,-9,6,0
C/C(=N\n1c(C)nc2ccccc2c1=O)c1ccc(N)cc1,-1,35*,0,x,1
CC(=O)c1ccc(OC(=O)Oc2ccc(C(C)=O)cc2)cc1,-6,32*,1,x,-1
O=C(c1cccc(Cl)c1)C1CCCN(C(=O)c2ccc3c(c2)OCO3)C1 (stereo unspecified),2,-3,-1,-1,0
COc1ccc(OC)c(-n2c(-c3ccc(S(C)(=O)=O)cc3)cc(C=O)c2C)c1,-7,11,2,1,-1
COc1ccc(S(=O)(=O)N2c3ccccc3OCC2C)cc1 (stereo unspecified),15,1,0,-3,0
C/C(=N\NC(=O)c1ccncc1)c1cc2ccccc2o1,-5,17,4,-1,i
CC(CN1CCCCC1)NC(=O)c1cccs1 (stereo unspecified),-3,7,-1,1,-5
Cc1ccc(C(=O)N/N=C\c2ccc[nH]2)cn1,-10,47*,-1,2,-1
Clc1ccc2nc(-c3ccco3)c(Cc3ccccc3)n2c1,8,x,3,x,x
COc1ccc(CCNC(=O)c2cc3c(=O)n4ccccc4nc3n(C3CCCCC3)c2=N)cc1,-15,0,16,-1,-2
CC(=O)Nc1ccc(-n2cc(-c3ccccc3)[nH]c2=S)cc1,0,3,1,2,0
COCCCn1c(=NC(=O)c2ccccc2)c(C#N)cc2c(=O)n3cccc(C)c3nc21,-16,-6,174*,-2,2
Cc1ccc(S(=O)(=O)c2nnn3c2nc(NCCCN2CCCC2=O)c2ccccc23)cc1C,-5,3,31*,5,i
CCOC(=O)N1CCN(S(=O)(=O)N2CCCC(C(=O)NCc3ccccc3OCC)C2)CC1 (stereo unspecified),10,12,4,x,i
COc1ccc(CC(N)c2csc(Nc3ccc(C(C)=O)cc3)n2)cc1 (stereo unspecified),10,38*,3,x,-1
Cc1c(CC(=O)O)c(=O)oc2cc(OCc3ccc(F)cc3F)ccc12,9,18,156*,3,1
SMILES,PrPC surface inh,GDH-TPI inh,Mtb FBA inh,3CLpro inhibitor,Vc quorum ag
CCCCNC(=O)c1cc2c(=O)n3cccc(C)c3nc2n(Cc2ccccc2)c1=N,-16,1,150*,-3,i
CCCn1c(=O)[nH]c(=O)c2c1nc(-c1ccc(OC(F)(F)C(F)C(F)(F)F)cc1)n2CCOC (stereo unspecified),2,-1,16,2,0
COc1ccc(/C=C(\C)C(=O)c2c(C)cc(C)[nH]c2=O)cc1,-5,27,-9,x,0
Cc1cccc(NC(=O)CSc2nncn2N)c1C,4,4,-1,x,i
Nc1nc(Nc2cccc(F)c2)nc(N2CCOCC2)c1[N+](=O)[O-],-7,37*,-2,-2,i
O=S(=O)(/N=C(/Nc1ccc(Cl)cc1Cl)c1ccccc1)c1cccs1,-1,-14,1,4,i
COc1cc(O)cc2c1[C@@H]1Oc3c(ccc(O)c3CC=C(C)C)[C@@H]1CO2,-3,-2,0,x,0
